Columns and labels:
Assay in all cases: log2 ratio of Biotin-Ahx-Ub-VS probe labelling (fragment/DMSO); higher = less target engagement (more negative = stronger competition), active = hit call of the paper (q ≤ 0.05, log2 ratio ≤ -1)
Conditions in all cases: compound concentration: 200 uM; treatment time: 3 h
ALG13 = molecular target: T1, ALG13 (UniProt Q9NP73)
T1 sequence (whole entry): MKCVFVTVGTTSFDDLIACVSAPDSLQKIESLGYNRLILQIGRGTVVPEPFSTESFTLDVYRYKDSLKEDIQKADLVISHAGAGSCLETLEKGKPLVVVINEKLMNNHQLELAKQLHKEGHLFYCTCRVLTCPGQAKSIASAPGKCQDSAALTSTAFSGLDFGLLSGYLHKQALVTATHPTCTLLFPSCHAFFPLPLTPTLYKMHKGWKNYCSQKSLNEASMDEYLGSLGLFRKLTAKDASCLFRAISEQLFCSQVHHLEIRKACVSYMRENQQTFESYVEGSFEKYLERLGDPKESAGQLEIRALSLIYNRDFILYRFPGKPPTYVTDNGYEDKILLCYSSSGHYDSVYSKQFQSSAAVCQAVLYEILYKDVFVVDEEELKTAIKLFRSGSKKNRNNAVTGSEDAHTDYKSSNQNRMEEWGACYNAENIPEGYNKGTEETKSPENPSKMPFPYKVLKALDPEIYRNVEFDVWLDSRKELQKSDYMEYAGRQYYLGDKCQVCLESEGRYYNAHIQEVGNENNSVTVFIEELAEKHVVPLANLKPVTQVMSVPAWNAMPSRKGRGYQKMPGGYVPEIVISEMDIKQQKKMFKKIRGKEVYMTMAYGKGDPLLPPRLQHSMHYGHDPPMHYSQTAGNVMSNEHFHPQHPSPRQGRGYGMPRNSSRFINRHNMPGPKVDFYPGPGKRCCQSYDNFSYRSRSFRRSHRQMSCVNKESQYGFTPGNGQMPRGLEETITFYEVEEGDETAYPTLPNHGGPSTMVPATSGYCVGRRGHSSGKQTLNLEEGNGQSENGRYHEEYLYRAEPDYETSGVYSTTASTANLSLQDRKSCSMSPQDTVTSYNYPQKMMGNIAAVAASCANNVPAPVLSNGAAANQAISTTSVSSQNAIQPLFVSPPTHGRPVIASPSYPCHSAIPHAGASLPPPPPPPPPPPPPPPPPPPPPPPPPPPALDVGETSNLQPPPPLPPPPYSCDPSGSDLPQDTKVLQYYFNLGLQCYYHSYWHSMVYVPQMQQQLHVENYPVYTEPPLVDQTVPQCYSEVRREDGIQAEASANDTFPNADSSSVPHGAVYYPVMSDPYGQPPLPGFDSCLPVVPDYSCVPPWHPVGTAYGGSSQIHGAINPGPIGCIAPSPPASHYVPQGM
In short: (§1)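 Fragment (200 µM) or vehicle was incubated for 3 h with triplicate HEK293T lysate samples of 495 µg, which were then treated with Biotin-Ahx-Ub-VS at 0.5 µM final for 1 h. Labelled DUBs were enriched on NeutrAvidin, digested with LysC and trypsin, and analysed by diaPASEF LC-MS/MS. Values are average log2 fragment/vehicle ratios from an unpaired t-test on global-median-normalised Spectronaut label-free quantities, using proteins with ≥2 unique peptides.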

ATXN3 = ATXN3 (UniProt P54252)
In short: as §1

BAP1 = molecular target: T2, BAP1 (UniProt Q92560)
T2 sequence (whole entry): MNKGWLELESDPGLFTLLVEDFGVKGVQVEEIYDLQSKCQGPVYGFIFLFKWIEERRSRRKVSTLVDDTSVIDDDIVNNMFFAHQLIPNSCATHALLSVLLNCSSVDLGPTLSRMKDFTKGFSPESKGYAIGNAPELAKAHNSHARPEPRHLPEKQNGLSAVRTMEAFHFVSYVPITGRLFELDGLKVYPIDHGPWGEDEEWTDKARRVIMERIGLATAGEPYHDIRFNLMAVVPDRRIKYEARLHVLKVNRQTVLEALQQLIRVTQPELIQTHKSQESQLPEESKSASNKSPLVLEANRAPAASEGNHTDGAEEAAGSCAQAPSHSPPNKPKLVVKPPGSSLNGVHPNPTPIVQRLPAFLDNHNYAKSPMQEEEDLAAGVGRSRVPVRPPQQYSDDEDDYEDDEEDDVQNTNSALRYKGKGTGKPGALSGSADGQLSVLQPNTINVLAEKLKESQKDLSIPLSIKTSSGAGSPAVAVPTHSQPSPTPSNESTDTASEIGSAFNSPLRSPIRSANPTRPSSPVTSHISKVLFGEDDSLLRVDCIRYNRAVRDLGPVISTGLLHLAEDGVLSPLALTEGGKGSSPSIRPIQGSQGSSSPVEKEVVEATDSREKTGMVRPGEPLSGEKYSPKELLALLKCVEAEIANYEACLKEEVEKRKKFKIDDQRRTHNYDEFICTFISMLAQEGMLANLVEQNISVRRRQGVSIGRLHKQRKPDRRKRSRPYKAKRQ
In short: as §1

EIF3F = EIF3F (UniProt O00303)
In short: as §1

EIF3H = EIF3H (UniProt O15372)
In short: as §1

FAM105A = molecular target: T3, FAM105A (UniProt Q9NUU6)
T3 sequence (whole entry): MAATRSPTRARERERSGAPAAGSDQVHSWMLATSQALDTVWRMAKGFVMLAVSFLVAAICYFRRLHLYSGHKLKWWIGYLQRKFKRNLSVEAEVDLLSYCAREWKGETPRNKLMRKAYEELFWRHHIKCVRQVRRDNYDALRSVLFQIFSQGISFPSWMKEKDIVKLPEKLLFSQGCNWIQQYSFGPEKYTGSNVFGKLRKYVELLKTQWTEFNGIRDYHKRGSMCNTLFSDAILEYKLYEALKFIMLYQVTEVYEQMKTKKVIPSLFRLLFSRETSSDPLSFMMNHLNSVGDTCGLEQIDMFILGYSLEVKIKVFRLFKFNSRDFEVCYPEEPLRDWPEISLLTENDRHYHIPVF
In short: as §1

OTUB1 = OTUB1 (UniProt Q96FW1)
In short: as §1

OTUD4 = molecular target: T4, OTUD4 (UniProt Q01804)
T4 sequence (whole entry): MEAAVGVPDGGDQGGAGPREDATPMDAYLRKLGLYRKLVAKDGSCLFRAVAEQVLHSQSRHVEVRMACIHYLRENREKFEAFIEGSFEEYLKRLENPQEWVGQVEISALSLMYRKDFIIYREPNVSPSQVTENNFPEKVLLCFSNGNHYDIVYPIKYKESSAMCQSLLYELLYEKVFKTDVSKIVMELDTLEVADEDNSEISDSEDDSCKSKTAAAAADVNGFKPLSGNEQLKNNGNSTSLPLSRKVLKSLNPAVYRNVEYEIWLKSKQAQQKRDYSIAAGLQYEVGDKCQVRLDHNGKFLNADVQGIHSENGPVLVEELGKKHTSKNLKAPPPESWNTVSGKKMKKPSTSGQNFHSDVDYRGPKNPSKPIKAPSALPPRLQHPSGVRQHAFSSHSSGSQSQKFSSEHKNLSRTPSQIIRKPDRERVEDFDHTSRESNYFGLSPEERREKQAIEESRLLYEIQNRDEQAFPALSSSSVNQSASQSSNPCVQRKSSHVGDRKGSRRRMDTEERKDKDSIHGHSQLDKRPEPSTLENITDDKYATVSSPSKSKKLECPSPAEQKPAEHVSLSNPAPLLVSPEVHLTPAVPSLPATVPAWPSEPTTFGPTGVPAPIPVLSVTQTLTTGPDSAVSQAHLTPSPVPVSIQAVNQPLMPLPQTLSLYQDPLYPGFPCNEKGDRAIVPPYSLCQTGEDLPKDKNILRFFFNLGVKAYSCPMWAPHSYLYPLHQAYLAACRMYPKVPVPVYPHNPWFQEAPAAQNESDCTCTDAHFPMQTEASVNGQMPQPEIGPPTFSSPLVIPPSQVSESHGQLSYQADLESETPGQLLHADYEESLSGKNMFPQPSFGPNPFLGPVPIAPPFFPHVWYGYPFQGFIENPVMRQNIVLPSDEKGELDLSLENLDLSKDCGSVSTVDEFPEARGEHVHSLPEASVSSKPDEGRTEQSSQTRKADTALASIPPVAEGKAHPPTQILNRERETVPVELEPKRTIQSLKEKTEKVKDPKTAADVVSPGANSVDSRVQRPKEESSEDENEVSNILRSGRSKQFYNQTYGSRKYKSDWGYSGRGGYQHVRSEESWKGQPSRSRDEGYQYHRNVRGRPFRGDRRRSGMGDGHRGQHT
In short: as §1

OTUD5 = molecular target: T5, OTUD5 (UniProt Q96G74)
T5 sequence (whole entry): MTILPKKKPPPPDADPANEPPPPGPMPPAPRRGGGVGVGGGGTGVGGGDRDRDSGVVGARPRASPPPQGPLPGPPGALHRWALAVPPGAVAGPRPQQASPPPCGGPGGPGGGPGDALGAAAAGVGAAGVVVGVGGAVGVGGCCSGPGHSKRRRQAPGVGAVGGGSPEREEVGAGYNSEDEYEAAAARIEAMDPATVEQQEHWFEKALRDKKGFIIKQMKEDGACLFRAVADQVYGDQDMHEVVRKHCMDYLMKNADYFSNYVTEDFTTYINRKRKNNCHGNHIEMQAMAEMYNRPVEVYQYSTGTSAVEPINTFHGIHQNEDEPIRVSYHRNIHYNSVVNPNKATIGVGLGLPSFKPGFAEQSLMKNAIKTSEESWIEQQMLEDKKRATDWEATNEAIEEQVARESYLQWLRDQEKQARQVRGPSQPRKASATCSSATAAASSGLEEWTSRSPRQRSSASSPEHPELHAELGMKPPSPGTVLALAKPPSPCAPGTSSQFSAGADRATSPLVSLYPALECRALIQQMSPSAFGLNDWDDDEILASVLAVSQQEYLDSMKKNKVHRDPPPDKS
In short: as §1

Measured: log2 ratio of Biotin-Ahx-Ub-VS probe labelling

Sequence of EIF3H (O15372 whole entry): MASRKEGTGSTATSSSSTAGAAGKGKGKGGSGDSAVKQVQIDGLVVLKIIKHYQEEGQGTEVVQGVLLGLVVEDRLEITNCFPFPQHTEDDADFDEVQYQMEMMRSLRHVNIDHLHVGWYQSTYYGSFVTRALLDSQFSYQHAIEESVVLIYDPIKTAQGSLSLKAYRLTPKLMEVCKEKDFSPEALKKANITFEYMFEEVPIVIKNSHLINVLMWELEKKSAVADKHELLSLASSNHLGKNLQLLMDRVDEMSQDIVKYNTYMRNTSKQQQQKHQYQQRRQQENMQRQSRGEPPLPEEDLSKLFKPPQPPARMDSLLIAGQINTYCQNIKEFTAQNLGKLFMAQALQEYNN
Sequence of EIF3F (O00303 whole entry): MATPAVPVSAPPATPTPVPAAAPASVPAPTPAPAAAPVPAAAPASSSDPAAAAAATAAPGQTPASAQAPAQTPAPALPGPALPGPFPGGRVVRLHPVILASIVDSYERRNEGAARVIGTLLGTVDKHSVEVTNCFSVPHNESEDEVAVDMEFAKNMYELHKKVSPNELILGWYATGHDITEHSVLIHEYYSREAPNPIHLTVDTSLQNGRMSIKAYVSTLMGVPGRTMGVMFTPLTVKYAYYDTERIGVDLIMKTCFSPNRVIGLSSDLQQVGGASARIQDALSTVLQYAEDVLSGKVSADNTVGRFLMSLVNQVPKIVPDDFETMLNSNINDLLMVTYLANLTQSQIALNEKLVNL
Sequence of OTUB1 (Q96FW1 whole entry): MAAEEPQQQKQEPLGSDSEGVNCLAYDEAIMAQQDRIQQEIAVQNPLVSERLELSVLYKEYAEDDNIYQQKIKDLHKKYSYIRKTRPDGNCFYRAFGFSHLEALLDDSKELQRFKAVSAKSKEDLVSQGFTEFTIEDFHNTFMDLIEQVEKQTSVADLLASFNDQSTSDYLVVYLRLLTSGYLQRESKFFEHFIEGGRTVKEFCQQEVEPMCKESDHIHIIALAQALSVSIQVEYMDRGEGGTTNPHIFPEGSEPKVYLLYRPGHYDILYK
Sequence of ATXN3 (P54252 whole entry): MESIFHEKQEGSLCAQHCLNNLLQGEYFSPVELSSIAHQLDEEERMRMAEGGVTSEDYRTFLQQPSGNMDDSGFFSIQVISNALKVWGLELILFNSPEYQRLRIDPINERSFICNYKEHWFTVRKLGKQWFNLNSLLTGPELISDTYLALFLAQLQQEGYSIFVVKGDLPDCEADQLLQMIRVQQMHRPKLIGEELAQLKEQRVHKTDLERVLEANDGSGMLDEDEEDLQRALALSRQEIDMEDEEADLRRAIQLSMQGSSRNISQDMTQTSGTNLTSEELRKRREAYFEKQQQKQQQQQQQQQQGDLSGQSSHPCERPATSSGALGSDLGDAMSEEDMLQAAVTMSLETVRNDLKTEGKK

O=C(CCl)N1c2ccccc2NC(=O)C12CCCC2
inactive: ALG13 -0.0909 | ATXN3 -0.311 | BAP1 -0.609 | EIF3F -0.0311 | EIF3H 0.277 | FAM105A 0.141 | OTUB1 -0.478 | OTUD4 -0.196 | OTUD5 -0.711
